# PubChem BioAssay AID588591 (National Center for Advancing Translational Sciences (NCATS), 2011)
# Screen size: about 390,000 compounds; about 4,700 (1.2%) were called active. Not shown: some 4% with an inconclusive outcome. Calls follow the shape of the dose curve; as a rule, active = well fitted inhibition curve with a large enough effect; inconclusive = small, poorly fitted or top-dose-only effect, or another doubt; inactive = no such curve, though single readings can be large or run the other way. What follows is part of a selection rich in actives, with near analogues and random picks from the rest.
# Target: DNA polymerase eta (Homo sapiens) (UniProt Q9Y253)
# Sequence (Q9Y253 whole entry, looked up): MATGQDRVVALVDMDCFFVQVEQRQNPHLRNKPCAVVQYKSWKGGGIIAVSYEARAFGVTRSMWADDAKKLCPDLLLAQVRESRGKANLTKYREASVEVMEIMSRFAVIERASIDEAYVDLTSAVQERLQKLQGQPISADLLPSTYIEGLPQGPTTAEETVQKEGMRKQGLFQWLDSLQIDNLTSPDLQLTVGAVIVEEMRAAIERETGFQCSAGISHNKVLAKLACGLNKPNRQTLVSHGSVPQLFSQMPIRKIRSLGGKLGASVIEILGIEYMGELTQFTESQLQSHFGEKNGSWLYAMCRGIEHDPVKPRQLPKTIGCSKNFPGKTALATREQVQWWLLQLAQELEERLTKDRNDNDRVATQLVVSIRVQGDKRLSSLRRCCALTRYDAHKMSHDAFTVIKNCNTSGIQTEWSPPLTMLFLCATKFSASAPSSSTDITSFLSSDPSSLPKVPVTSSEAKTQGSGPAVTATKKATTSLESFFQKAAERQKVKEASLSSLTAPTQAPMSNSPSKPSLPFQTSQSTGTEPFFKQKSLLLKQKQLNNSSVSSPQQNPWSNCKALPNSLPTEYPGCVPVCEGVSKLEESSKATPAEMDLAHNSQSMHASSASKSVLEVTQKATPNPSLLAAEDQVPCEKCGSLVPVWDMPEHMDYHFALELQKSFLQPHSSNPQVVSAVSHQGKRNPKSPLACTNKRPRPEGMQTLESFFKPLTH
# Test: qHTS for Inhibitors of Polymerase Eta
# Details: recombinant Pol eta, fluorescent DNA replication assay; series mostly up to 114 µM; activity change, negative = inhibition: at the top concentration
# Procedure, shortened: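 Pol eta at 10 nM preincubated with compounds 15 min at room temperature; reaction started with fluorescent substrate (50 nM final) and read kinetically at 0 and 10 min.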
# % is scaled to controls: 0 for no effect and ±100 for the full control effect; potency is read from the fitted curve at half-maximal effect.
SMILES,"activity change, negative = inhibition",Potency
COCCCNc1nc2c(-c3cccc(C)c3)nnn2c2ccc(Cl)cc12,,25.1 µM (active)
COC(=O)c1ccccc1NS(=O)(=O)c1ccc2c(c1)CCCN2C(C)=O,-2.99% (inactive),
CCCOc1ccc(C2c3c(-c4ccccc4O)n[nH]c3C(=O)N2Cc2cccnc2)cc1 (centres undefined),-12.1% (inactive),
CN(C(=O)CSc1nc2ccccc2n1Cc1ccccc1C#N)c1ccccc1,-5.18% (inactive),
CCCC(=O)N1CCN(c2nc3c(OC)ccc(C)c3s2)CC1,-6.03% (inactive),
COc1ccccc1N1CCN(CCCNC(=O)c2cnn(-c3ccccc3Cl)c2C2CCN(C(=O)OC(C)(C)C)CC2)CC1,-19.7% (inactive),
CN1CCN(C(=O)Cn2c(C(F)(F)F)nc3ccccc32)CC1,-6.13% (inactive),
COc1ccccc1CNCc1ccc(C(=O)O)s1,-19.3% (inactive),
CCc1ccc(-n2nnc(-c3nc(-c4ccccc4)no3)c2C)cc1,-18.6% (inactive),
COc1ccc(OC)c(CCNC(=O)CCCn2c(=O)c3cccn3c3cccnc32)c1,-8.68% (inactive),
O=C(NCc1ccco1)c1sc2cccc(F)c2c1Cl,-2.34% (inactive),
CCOC(=O)c1c(C)[nH]c(CCC(=O)NCCCN2CCN(c3cc(C)ccc3C)CC2)c1C,-20.8% (inactive),
CCOc1ccccc1NC(=O)CCn1cnnn1,-19.3% (inactive),
COCCNC(=O)CSc1c(C)cnc2c1c(=O)n(C)c(=O)n2C,-26.6% (inactive),
Cc1ccc(/C=C(\C#N)C(=O)Nc2cc(C)ccc2C)cc1,-7.43% (inactive),
COc1ccc(CCNC(=O)CCCn2c(=O)c3ccccc3n(Cc3ccc(C)cc3)c2=O)cc1OC,-10.4% (inactive),
CC1(OC(=O)C2CCCC2)C(=O)C=C2C=C(c3ccc(C#N)cc3)OC=C2C1=O (centres undefined),,20 µM (active)
CCc1ccccc1NC(=O)c1sc2nc3c(cc2c1N)CN(Cc1ccccc1)CC3,-11.4% (inactive),
COc1cc(NC(=O)CCn2nc(C)cc2C)cc(OC)c1OC,-19.7% (inactive),
COc1ccc(Cn2c(C(=O)O)c(CNCc3cccc(OC)c3)c3ccc(C)cc32)cc1,-16.4% (inactive),
Cc1cccc(-n2ncc(C(=O)N3CCc4ccccc4C3)c2C2CCN(C(=O)OC(C)(C)C)CC2)c1,-14.8% (inactive),
O=C(CCC(=O)N1CC2CCCN2c2ccccc21)NCc1ccccc1Cl (centres undefined),-1.54% (inactive),

SMILES,"activity change, negative = inhibition",Potency
Cc1oc2c(C)c3oc(=O)c(CC(=O)N[C@@H](CC(C)C)C(=O)N[C@@H](Cc4ccccc4)C(=O)O)c(C)c3cc2c1C,,20 µM (active)
COc1ccc(Cc2nnc(NC(=O)Cc3cccs3)s2)cc1,,1 µM (active)
Cc1ccc(-n2c(=O)c3cccnc3n2CC(=O)NCc2ccc(F)cc2)cc1C,-22.2% (inactive),
COc1ccccc1NC(=O)COC(=O)Cc1ccc(S(=O)(=O)N2CCCCC2)s1,-22.4% (inactive),
Cc1cc(C)cc(NC(=O)Cc2csc(C)n2)c1,-1.34% (inactive),
CC(C)c1ccc(NS(=O)(=O)c2ccc3[nH]cc(C(=O)NC4CCCC4)c(=O)c3c2)cc1,,31.6 µM (active)
O=C(CCS(=O)(=O)c1cc(Br)cc2c1N(C(=O)C1CC1)CC2)Nc1ccc(Br)cc1F,4.1% (inactive),
COc1cc(Cl)c(NC(=O)CC(C)S(=O)(=O)c2cc3c(cc2C)NC(=O)CO3)c(OC)c1 (centres undefined),-23.9% (inactive),
Cc1cccc(OCCSc2nc3ccccc3n2CC(=O)N2CCCCC2)c1C,-22.7% (inactive),
Cc1noc(C)c1NC(=O)Nc1ccc2c(c1)C(=O)N([C@H](C)CO)C[C@H](C)[C@@H](CN(C)C(=O)Nc1ccc(C(F)(F)F)cc1)O2,-7.85% (inactive),
CCCn1c(NCc2ccc(N(CC)CC)cc2)nc2ccccc21,-5.32% (inactive),
COc1ccc(C)cc1N(C)C(=O)c1c(C)oc2ncnc(N3CCOCC3)c12,1.72% (inactive),
CCOC(=O)c1c(C)[nH]c(C)c1S(=O)(=O)N1CCCC(C(=O)NCc2ccccc2Cl)C1 (centres undefined),-11.4% (inactive),
CC(C)C1N=C2c3ccccc3N=C(SCC(=O)c3ccc(O)c(O)c3)N2C1=O (centres undefined),,2.24 µM (active)
O=C(N/N=C/c1ccc(OCC2COCCO2)cc1)c1ccc(Br)cc1 (centres undefined),-9.88% (inactive),
CCOc1ccccc1C1NC(=O)NC(C)=C1C(=O)OCc1ccco1 (centres undefined),3.94% (inactive),
CCCc1nn2c(=O)cc(COC(=O)c3ccc(NC(=O)C(C)Oc4ccccc4)cc3)nc2s1 (centres undefined),-0.486% (inactive),
COc1ccc(S(=O)(=O)NCc2cccn2Cc2cccc(C)c2)cc1Cl,-14.1% (inactive),
Cc1cc(/C=C2\SC(=O)N(C)C2=O)c(C)n1-c1cccc(C(=O)O)c1,,22.4 µM (active)
COc1ccccc1N1CC(C(=O)Nc2nnc(SCC(=O)NC(C)C)s2)CC1=O (centres undefined),4.61% (inactive),
CC1CCCN(c2csc3ccc(F)cc3c2=O)C1 (centres undefined),-18.2% (inactive),
CN(CCOc1ccccc1)C(=O)c1cc(-c2ccco2)nc2ccccc12,,25.1 µM (active)

SMILES,"activity change, negative = inhibition",Potency
O=C(CCc1nc2sc3c(c2c(=O)[nH]1)CCCC3)NCC(=O)Nc1ccccc1Br,,8.91 µM (active)
CCNC(=O)c1sccc1-n1cccc1,-13.4% (inactive),
COc1ccc2c(c1)Cc1sc(NC(=O)c3ccccc3Br)nc1-2,-17.5% (inactive),
COc1ccc(OC)c(-c2nc(C(N)=O)c3c(n2)n(-c2ccc4c(c2)OCO4)c(=O)n3C)c1,-0.421% (inactive),
Cc1c(-c2cccc(NC(=O)C(C)(C)C)c2)nc2ncccn12,-1.75% (inactive),
COc1ccc(NC(=O)/C(C#N)=C\c2cc(OC)c(OCc3ccc(C(=O)O)cc3)cc2Br)cc1,,50.1 µM (active)
Cc1ccc(-n2ncc3c(NCCCn4ccnc4)ncnc32)cc1Cl,-18.1% (inactive),
Cc1nc(C)c(-c2nnc(-c3cccc(S(=O)(=O)N(C)C)c3)o2)cc1C(=O)NN,-1.81% (inactive),
OC[C@H]1O[C@@H](n2cnc3c(N[C@H]4CC5CCC4C5)ncnc32)[C@H](O)[C@@H]1O (some centres undefined),-4.42% [at 57.1 µM] (inactive),
CCOC(=O)C1=C(c2ccccc2)NC(=O)NC1c1cc(OC)c(OC)cc1OC (centres undefined),5.55% (inactive),
Cn1c(=O)[nH]c(=O)c2c1nc(NCCc1ccccc1)n2Cc1ccc(F)cc1,-20.1% (inactive),
CCOc1ccc(S(=O)(=O)N(CC(=O)NCCSCc2ccc(C)cc2)c2ccccc2)cc1,-3.84% (inactive),
Cc1ccc(Cn2cc(CCC(=O)NCc3ccc(OC(C)C)cc3)c3ccccc32)cc1,-17.3% (inactive),
O=C(CSc1nc2nccnc2c(=O)n1CCc1c[nH]c2ccccc12)Nc1ccccc1F,-13.3% (inactive),
COc1ccc(OCC(=O)Nc2cccc(C(=O)OCc3cc(=O)n4nc(C)sc4n3)c2)cc1,-20.5% (inactive),
COc1ccc(CCNC(=O)Cn2c(=O)cc(C(F)(F)F)c3c(C)nn(C)c32)c(OC)c1,-11.4% (inactive),
Cn1ccc(=Nc2ccc(NC(=O)c3ccc(N=c4ccn(C)c5ccc([N+](=O)[O-])cc45)cc3)cc2)cc1,,5.62 µM (active)
CC(=O)c1nn(-c2ccc(OC(F)(F)F)cc2)nc1Nc1ccccc1,-12.7% (inactive),
CC(=O)N1CCc2cc(Br)cc(S(=O)(=O)CCC(=O)NCCc3ccc(Cl)cc3)c21,-7.83% (inactive),
CCCCCCc1cc2cc(-c3nnc(-c4ccccc4)o3)c(=O)oc2cc1O,,39.8 µM (active)
